Here are results for 36 compounds from PubChem BioAssay.

Activity calls are given as the source filed them.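 The calls were made as follows, unless noted: active = inhibition above 50%; inactive = the rest.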

One experiment is described as follows: antimalarial activity against Dd2 strain (AID 2302;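 active = growth inhibition above 50% at the single 2 µM test dose, taken to imply half-maximal potency below 2 µM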;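 also: 0% = DMSO untreated growth and 100% = chloroquine plus artemisinin killed control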). Conditions: P. falciparum Dd2 in RBCs, LDH growth readout, 72 h; at 2 µM; hits give high values.
In the case of `CC(C)C[C@@H](CNC[C@H](CC(C)C)NC(=O)OC(C)(C)C)NC(=O)OC(C)(C)C`, the growth inhibition is 58% (active).
The same measure, in the same setting: the same measure for `COc1cc(NCC(CN)Cc2ccc3c(c2)OCO3)nc2ccccc12` (stereo unspecified): 6% (inactive); for `Cc1cc2nc(-c3ccc(SCC(=O)Nc4ccc5c(c4)OCCO5)nc3)[nH]c2cc1C`: 6% (inactive); for `O=C(C=Cc1ccc(Cl)c(Cl)c1)NCCCCCN1CCCC(CCCNC(=O)c2cccs2)C1` (stereo unspecified): 0% (inactive).

A short description of a further experiment: human hepatoma cell viability loss – ATP luminescence, cytotoxicity control for P. falciparum antimalarial project, primary screen (AID 2303).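 Also: 0% = DMSO wells and 100% = digitonin-killed cells.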 The settings on record: HepG2 viability, 24-48 h, at 10 µM, hits give high values.
On to `CN(Cc1ccncc1)C(Cc1ccccc1)C1CCN(Cc2ccc(O)c(Cl)c2)CC1` (stereo unspecified), for which the inhibition (in general, the drop in the measured response relative to a control, in per cent) is 22% (inactive).
Still for that read-out and setting: the same measure for `Clc1ccccc1CN1CCC(NCc2cccc(-n3ccnc3)c2)CC1`: 6% (inactive); for `CCN1CCC(N(Cc2ccc(-c3ccc(C(F)(F)F)cc3)cc2)C(=O)Cn2c(CCc3cccc(F)c3F)cc(=O)c3cn(C)nc32)CC1`: 27% (inactive); for `CC[C@H]1CN2CCc3cc(OC)c(OC)cc3[C@@H]2C[C@@H]1CC1=NCCc2c1[nH]c1ccc(OCc3ccccc3)cc21`: 57% (active).
The same measure, in the same setting: the same measure for `Nc1ncc(-c2ccsc2)c2ccc(-c3cnc[nH]3)cc12`: 31% (inactive); for `Cc1c(C)c2c(c(C)c1O)CC[C@@](C)(C(=O)N1CCC(CCN3CCC(c4c[nH]c5ccccc45)CC3)CC1)O2`: 37% (inactive); for `Cc1ccc(NC(=O)Nc2ccc(Cl)cc2)cc1-c1cccc(C(=O)Nc2ccc(F)cc2)c1`: 8% (inactive).
As for `N#Cc1cc([N+](=O)[O-])ccc1-n1nc(C(N)=O)n(Cc2cccc(F)c2)c1=S`, the inhibition was 6% (inactive).
On the same count and under the same terms, the figure for `Cc1ccccc1C1CCN(C2CCC(NC(=O)c3ccc(-c4cc(C(F)(F)F)nn4C)s3)CC2)CC1` (stereo unspecified) is 42% (inactive); for `CC1(C)N=C(N)N=C(N)N1OCc1cc2ccccc2cc1CON1C(N)=NC(N)=NC1(C)C` it is 0% (inactive).
The same measure, in the same setting: the figure for `Cc1cc(N[C@@H](CC(C)C)C(=O)NCc2cccs2)nc(NCCc2ccc(F)cc2)n1` is 20% (inactive).
Same read-out and setting: the figure for `O=C(N[C@@H](Cc1ccccc1)[C@H](O)CNC1CCCCC1)c1cc(C2CCCC2)cc(N2CCCC2=O)c1` is 17% (inactive); for `O=C(Nc1ccc(Cl)cc1)c1ccc(CN2CCCN(Cc3cccc(O)c3)CC2)cc1` it is 52% (active).
Consider `COc1ccc(N2CCN(CCCCNC(=O)c3ccc(NC(=O)c4cc(C(F)(F)F)cc(C(F)(F)F)c4)cc3)CC2)cc1OC`, for which the inhibition was 9% (inactive).
On the same count and under the same terms, the figure for `CS(=O)(=O)CCNCc1cc(-c2cc3ncnc(Nc4ccc(OCc5cccc(F)c5)c(Cl)c4)c3s2)cs1` is 8% (inactive).
Still for that read-out and setting: the figure for `OCC1CCN(Cc2cccc(-c3cccc(-c4nc5ccc(C(F)(F)F)cc5[nH]4)c3)c2)CC1` is 24% (inactive).
Still for that read-out and setting: the figure for `CCN(CCCNc1nc(=S)[nH]c2cc(OC)c(OC)cc12)c1ccccc1` is 14% (inactive); for `Cc1cc(=O)[nH]c(/N=C(/N)NOCc2ccccc2)n1` it is 0% (inactive); for `O=C(Nc1cccc(-c2ccc(-c3nc4ccccc4[nH]3)cc2)c1)Nc1ccc(F)c(F)c1F` it is 45% (inactive).
Take `CC(C)c1ccc(NS(=O)(=O)c2cccc(C(=O)NC3CCN(CC4CCCCC4)CC3)c2)cc1`: the inhibition is 71% (active).
Same read-out and setting: the same measure for `CC(C)(C)c1ccc2nc(-c3ccc(/C=C/C(=O)NC4CCN(Cc5ccccc5)CC4)cc3)[nH]c2c1`: 45% (inactive).
Still for that read-out and setting: the figure for `COc1cccc(C=NNc2cc(C)nc3c(OC)cccc23)c1` is 6% (inactive); for `O=C(/C=C/c1ccc(Cl)c(Cl)c1)NCCCCCN1CCCC(CNC(=O)Nc2ccc(Oc3ccccc3)cc2)C1` (stereo unspecified) it is 26% (inactive); for `CC(C)CNCc1cccc(-c2cccc(CN(CCN(C)C)C(=O)NCCc3ccccc3)c2)c1` it is 84% (active).
The same measure, in the same setting: the same measure for `CC(C)(c1ccccc1)c1ccc(O)c(CN2CCOCC2)c1`: -7% (inactive); for `CC1CCN(C(=O)C(Cc2c[nH]c3ccccc23)NS(=O)(=O)c2ccc(Cl)cc2)CC1` (stereo unspecified): -22% (inactive); for `O=C1NC(=O)C(c2ccc(Cl)cc2)=C1Nc1cccc(S(=O)(=O)C(F)(F)F)c1`: 1% (inactive).
Turning to `COc1ccc(N2C(=O)c3c(c4ccccc4n3C)C2c2ccccc2O)cc1` (stereo unspecified), the inhibition is 32% (inactive).
Turning to `CCCCC(=O)Nc1nonc1-c1ccc(OCC)c(OCC)c1`, the inhibition is 9% (inactive).
Still for that read-out and setting: the same measure for `CN(C(=O)/C=C/c1c(Cl)cccc1Cl)C1CCN(CCCCCNC(=O)/C=C/c2ccc(Cl)c(Cl)c2)CC1`: 78% (active); for `CCn1c(-c2cc(C)on2)nc2cnc(Oc3ccc(C(=O)N4CC(=O)N(C)C4C(C)(C)C)cc3)cc21` (stereo unspecified): 44% (inactive).
The same measure, in the same setting: the figure for `COc1cc2nc(N3CCC(CNC(=O)c4ccc(-c5ccc(C(=O)N(C)C)cc5C)cc4)CC3)nc(N3CCN(C)CC3)c2cc1OC` is 26% (inactive).
